Over roughly 140,000 sequences, “enrichment ratio after two sorts for PhoP signalling” has its median near 0; the highest 2% begin near 11. The full list was thinned out, with the highest values kept by preference.
B1: PhoQ; a variant is named by its letters at X, in order, P23837 (parent)
chain: MKKLLRLFFPLSLRVRFLLATAAVVLVLSLAYGMVALIGYSVSFDKTTFRLLRGESNLFYTLAKWENNKLHVELPENIDKQSPTMTLIYDENGQLLWAQRDVPWLMKMIQPDWLKSNGFHEIEADVNDTSLLLSGDHSIQQQLQEVREDDDDAEMTHSVAVNVYPATSRMPKLTIVVVDTIPVELKSSYMVWSWFIYVLSANLLLVIPLLWVAAWWSLRPIEALAKEVRELEEHNRELLNPATTRELTSLVRNLNRLLKSERERYDKYRTTLTDLTHSLKTPLXXLQXXLRSLRSEKMSVSDAEPVMLEQISRISQQIGYYLHRASMRGGTLLSRELHPVAPLLDNLTSALNKVYQRKGVNISLDISPEISFVGEQNDFVEVMGNVLDNACKYCLEFVEISARQTDEHLYIVVEDDGPGIPLSKREVIFDRGQRVDTLRPGQGVGLAVAREITEQYEGKIVAGESMLGGARMEVIFGRQHSAPKDE

Variants of: B1
Assay: enrichment ratio after two sorts for PhoP signalling (ratio (wild type AVST 3.29)); higher = more functional
Conditions: with PhoP (E. coli)

Variant | enrichment ratio
TEPC | ≤ 0.25
TENK | 5.62
TETC | 24.3
PWAR | ≤ 0.25
SRGE | ≤ 0.25
STMI | 14.9
QDFA | ≤ 0.25
SIMI | 17.4
SIGE | 16.9
LWMI | ≤ 0.25
QEMI | 65.2
SIWI | ≤ 0.25
KYMI | ≤ 0.25
SWMI | ≤ 0.25
SPMI | ≤ 0.25
KYGE | ≤ 0.25
WVYV | ≤ 0.25
RSYE | ≤ 0.25
DIVY | ≤ 0.25
VANA | ≤ 0.25
RKTG | ≤ 0.25
ECNY | ≤ 0.25
LALQ | 1.26
AIVS | 12.6

Variant | enrichment ratio
WIVS | ≤ 0.25
AKVS | 13.5
AHVS | ≤ 0.25
TKVS | 7.5
AAVS | ≤ 0.25
YWKL | ≤ 0.25
HFDQ | ≤ 0.25
TNWR | ≤ 0.25
TNMG | ≤ 0.25
TNNV | 13.4
TNCV | 10
TNVA | ≤ 0.25
MNNV | ≤ 0.25
TNMI | 11.7
TNHI | ≤ 0.25
TNMH | 15.7
TNQV | 47.4
MNQV | ≤ 0.25
TNCH | ≤ 0.25
TTFC | ≤ 0.25
IGNC | ≤ 0.25
NNDF | ≤ 0.25
KDQI | ≤ 0.25
WTKG | ≤ 0.25

Variant | enrichment ratio
KNQF | ≤ 0.25
FFRV | ≤ 0.25
IYFT | ≤ 0.25
ECCW | ≤ 0.25
SVDL | 1.56
WHFP | ≤ 0.25
TNIV | ≤ 0.25
TNMS | 4.8
TNMV | 12.6
KYMA | ≤ 0.25
STMA | 4.9
SRGA | ≤ 0.25
SEGA | 12
SEMA | 13.6
KYGA | ≤ 0.25
ALVP | ≤ 0.25
HAVN | ≤ 0.25
FQPY | ≤ 0.25
AEGL | 1.47
AEES | ≤ 0.25
AWCD | ≤ 0.25
AECV | 21.4
AEWV | ≤ 0.25
AEPL | ≤ 0.25

Variant | enrichment ratio
QECD | ≤ 0.25
AESR | 3.86
AESH | 1.31
AECL | 20.9
AESI | 25.1
AECD | 17
DTCP | ≤ 0.25
FCNA | ≤ 0.25
VDPQ | ≤ 0.25
GHKH | ≤ 0.25
IWMV | ≤ 0.25
MRYG | ≤ 0.25
VCGI | ≤ 0.25
VANS | ≤ 0.25
KPRL | ≤ 0.25
AIIF | ≤ 0.25
AECG | ≤ 0.25
AECK | ≤ 0.25
AEIF | 18.6
AECQ | 30.9
ADIF | ≤ 0.25
AECI | 4.88
AECP | ≤ 0.25
AECA | 42.4

Variant | enrichment ratio
AECS | 39.5
RMEF | ≤ 0.25
THRH | ≤ 0.25
LFGG | ≤ 0.25
SVRY | ≤ 0.25
VDCR | ≤ 0.25
PYWQ | ≤ 0.25
SCCQ | 13.2
SCWM | ≤ 0.25
SCNE | ≤ 0.25
SCCK | 14.3
SCVL | 1.96
SCIL | 0.31
SCCI | 9.92
SCCL | 18.7
SCIE | ≤ 0.25
SCKQ | ≤ 0.25
KCCQ | ≤ 0.25
SCCE | 13.9
QNII | ≤ 0.25
YSFC | ≤ 0.25
QFDM | ≤ 0.25
MRHI | ≤ 0.25
SCGL | 13.6

Variant | enrichment ratio
SCNL | 0.751
KCCG | ≤ 0.25
KYGL | ≤ 0.25
SCRM | ≤ 0.25
SCGG | 11.1
SCCG | 14.3
SCTM | 17.9
SCGM | 9.65
IPCK | ≤ 0.25
NTGH | ≤ 0.25
VHAE | ≤ 0.25
RFHG | ≤ 0.25
GDAF | ≤ 0.25
THIS | ≤ 0.25
SATS | 14.2
HATY | ≤ 0.25
SATD | ≤ 0.25
SFLI | 0.615
NNTY | ≤ 0.25
SATC | 5.33
TMTY | 12.9
AITY | 3.48
SSLI | 18.9
SSDK | ≤ 0.25

Variant | enrichment ratio
AHTY | ≤ 0.25
AETY | 16
IYRF | ≤ 0.25
VMFP | ≤ 0.25
EPNR | ≤ 0.25
LVNK | ≤ 0.25
AYMN | ≤ 0.25
SQGS | 7.13
NISG | ≤ 0.25
NDHH | ≤ 0.25
LCTY | ≤ 0.25
TQTY | 17.5
TSAY | 11.6
FSAY | ≤ 0.25
KYTY | ≤ 0.25
SITY | 12.7
FQTY | ≤ 0.25
TSTY | 11.6
SQTY | 8.07
DHTY | ≤ 0.25
KSAY | 0.715
MMTY | ≤ 0.25
HMAW | ≤ 0.25
ILRI | ≤ 0.25

Variant | enrichment ratio
DLNY | ≤ 0.25
WPQA | ≤ 0.25
METY | 3.22
KSTY | ≤ 0.25
AKWY | ≤ 0.25
QETY | ≤ 0.25
NVTY | ≤ 0.25
TKWY | 12.9
SETY | 15
KSWY | ≤ 0.25
KATY | ≤ 0.25
SSTY | 11.3
SATY | 12.7
NATY | ≤ 0.25
VMNQ | ≤ 0.25
KFEC | ≤ 0.25
WKRY | ≤ 0.25
TSWY | 14.1
SIGY | 14.3
MMWY | ≤ 0.25
SLGY | 1.84
KYGY | ≤ 0.25
LCWY | ≤ 0.25
VGCD | ≤ 0.25

Variant | enrichment ratio
QAGQ | 24.5
QAVQ | ≤ 0.25
QAGD | ≤ 0.25
QAMV | ≤ 0.25
QGGQ | 8.17
NAGQ | ≤ 0.25
MAMQ | ≤ 0.25
FAMQ | 45
FAVQ | ≤ 0.25
TPGQ | 16
QPGQ | ≤ 0.25
QAMQ | 44.4
KRHT | ≤ 0.25
IASQ | ≤ 0.25
FDMR | ≤ 0.25
HIEP | ≤ 0.25
ITVA | ≤ 0.25
SHRP | ≤ 0.25
NRKT | ≤ 0.25
GQLV | 7.76
SALF | 9.67
KRAM | ≤ 0.25
MDPE | ≤ 0.25
EKES | ≤ 0.25

Variant | enrichment ratio
ASSR | ≤ 0.25
ASSQ | 14.5
ASHP | ≤ 0.25
ASSS | 11.9
ASSK | ≤ 0.25
ASKA | ≤ 0.25
VWGF | ≤ 0.25
SDHM | ≤ 0.25
AQDN | ≤ 0.25
PECQ | ≤ 0.25
IETV | ≤ 0.25
GNSF | 1.14
GGGF | ≤ 0.25
GYGF | ≤ 0.25
GVSF | 11.8
GVGF | 12
GVHF | ≤ 0.25
DDND | ≤ 0.25
QPHR | ≤ 0.25
FDYT | ≤ 0.25
YIRR | ≤ 0.25
MMNF | ≤ 0.25
TSHV | 13.7
FSCH | 0.442

Variant | enrichment ratio
TSWA | 15.4
KSWA | ≤ 0.25
MMWA | ≤ 0.25
KSNF | ≤ 0.25
TSNF | 16.1
KSCH | ≤ 0.25
THHV | ≤ 0.25
KSHV | ≤ 0.25
TSCH | 15.8
QSCS | ≤ 0.25
SYVA | ≤ 0.25
GMCC | ≤ 0.25
FQGH | ≤ 0.25
NRAM | ≤ 0.25
KRFS | ≤ 0.25
CNWS | ≤ 0.25
RPDF | ≤ 0.25
KFLF | ≤ 0.25
SCDN | ≤ 0.25
PMCH | ≤ 0.25
TSTI | 22
LCTA | ≤ 0.25
TSTA | 14.2
KSEI | ≤ 0.25

Variant | enrichment ratio
KSHF | ≤ 0.25
TSHF | 13.4
TSHE | 5.88
WITI | ≤ 0.25
WSEI | ≤ 0.25
MMTI | ≤ 0.25
TSEI | 15.3
MMTA | ≤ 0.25
LGWN | ≤ 0.25
TWGR | ≤ 0.25
FHQM | ≤ 0.25
TARV | ≤ 0.25
QSIY | ≤ 0.25
KSHQ | ≤ 0.25
TSHQ | 11.8
THHQ | ≤ 0.25
DFQV | ≤ 0.25
WHCG | ≤ 0.25
AQTK | ≤ 0.25
AQTC | 9.55
AQLS | 10.2
AQCN | 4.1
AQLA | 19
AQNL | ≤ 0.25

Variant | enrichment ratio
AQLT | 8.16
AQLN | 31.6
AQTS | 12.8
FEWS | ≤ 0.25
RCQR | ≤ 0.25
FLMM | 1.72
YNDD | ≤ 0.25
IFQD | ≤ 0.25
AKFS | ≤ 0.25
TMMH | 5.83
TMCG | 15
EMCG | ≤ 0.25
HACH | ≤ 0.25
TMPE | ≤ 0.25
TMIE | ≤ 0.25
KMCG | ≤ 0.25
NNCV | ≤ 0.25
TMCE | 21.2
TMCV | 13.2
DMCV | ≤ 0.25
TMCH | 15.9

From a collection of fitness landscapes (doi:10.1126/science.1257360)
